{
  "source": "PubChem BioAssay (Tox21)",
  "note": "Activity calls are given as the source filed them. The call rests on the fitted dose curve. On the % scale 0 is the no-effect control and ±100 the full control effect.",
  "data": [
    {"target": "Androgen receptor (Homo sapiens) (UniProt P10275)", "sequence (P10275 whole entry, looked up)": "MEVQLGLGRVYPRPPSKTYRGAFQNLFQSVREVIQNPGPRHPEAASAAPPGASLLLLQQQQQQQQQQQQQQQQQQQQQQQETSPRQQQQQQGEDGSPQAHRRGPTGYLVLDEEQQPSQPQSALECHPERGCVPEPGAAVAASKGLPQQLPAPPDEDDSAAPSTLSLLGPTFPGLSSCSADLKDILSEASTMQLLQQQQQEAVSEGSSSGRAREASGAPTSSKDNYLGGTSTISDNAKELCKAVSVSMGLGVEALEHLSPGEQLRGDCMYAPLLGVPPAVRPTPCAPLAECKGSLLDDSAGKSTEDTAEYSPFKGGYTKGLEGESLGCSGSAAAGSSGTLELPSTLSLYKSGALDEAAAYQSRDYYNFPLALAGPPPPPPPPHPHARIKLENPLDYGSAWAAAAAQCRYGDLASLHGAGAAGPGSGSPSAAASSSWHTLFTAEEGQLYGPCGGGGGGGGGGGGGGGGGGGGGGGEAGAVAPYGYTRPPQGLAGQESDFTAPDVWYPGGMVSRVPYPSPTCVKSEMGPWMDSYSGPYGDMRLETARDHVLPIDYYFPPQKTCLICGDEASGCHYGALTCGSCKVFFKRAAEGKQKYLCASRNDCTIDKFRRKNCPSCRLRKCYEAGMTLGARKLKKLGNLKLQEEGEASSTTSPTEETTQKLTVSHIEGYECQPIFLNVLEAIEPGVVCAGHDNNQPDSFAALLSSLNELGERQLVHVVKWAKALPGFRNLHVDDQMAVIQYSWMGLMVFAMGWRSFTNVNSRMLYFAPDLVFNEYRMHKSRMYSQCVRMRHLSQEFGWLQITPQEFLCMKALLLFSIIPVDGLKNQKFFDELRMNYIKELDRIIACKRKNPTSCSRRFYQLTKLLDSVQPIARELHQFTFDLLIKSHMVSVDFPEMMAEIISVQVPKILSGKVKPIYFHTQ", "assay": "qHTS assay to identify small molecule agonists of the androgen receptor (AR) signaling pathway in the presence of an antagonist (AID 1259381); further: nearly all actives have a fitted effect of over 15% in size", "details": "MDA-kb2 MMTV-luciferase, AR agonist + nilutamide, 16 h; series mostly up to 92.4 µM; activation: at the top concentration", "method_in_brief": "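MDA-kb2 cells, 3,000/well, rested 5hr at 37C/0% CO2 → nilutamide 3.0uM final or buffer → compounds, 15 conc. → 16hr at 37C → ONE-Glo, 30min RT → luminescence.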", "values": [
      {"smiles": "CC(C)(C)CC(C)(C)c1ccc(O)c(Cc2ccc(Cl)cc2Cl)c1", "activation": "-8.85% [at 42.5 µM] (inactive)"},
      {"smiles": "Nc1nc2ccccc2n1Cc1ccc(F)cc1", "activation": "-11.2% [at 42.5 µM] (inactive)"},
      {"smiles": "O=C(Oc1ccccc1)c1ccccc1C(=O)Oc1ccccc1", "activation": "-7.12% (inactive)"},
      {"smiles": "CC1=NC(C)OC1C", "note": "(stereo not given)", "activation": "-0.128% (inactive)"},
      {"smiles": "C[n+]1cc2c3c(ccc2c2ccc4cc5c(cc4c21)OCO5)OCO3", "activation": "-10.3% [at 19 µM] (inactive)"},
      {"smiles": "CN(C)c1ccc(C2(c3ccc(N(C)C)cc3)OC(=O)c3cc(N(C)C)ccc32)cc1", "activation": "2.05% (inactive)"},
      {"smiles": "CCOC(=O)c1nc(C(Cl)(Cl)Cl)n(-c2ccc(Cl)cc2Cl)n1", "activation": "-1.42% (inactive)"},
      {"smiles": "OCCN1CCN(CC/C=C2/c3ccccc3Sc3ccc(C(F)(F)F)cc32)CC1", "activation": "-9.4% [at 42.5 µM] (inactive)"},
      {"smiles": "CC(C)(C)C1CCC(CC2=C(O)c3ccccc3C(=O)C2=O)CC1", "note": "(stereo not given)", "activation": "-10.5% [at 42.5 µM] (inactive)"},
      {"smiles": "O=C(OCC1CO1)C1CCCCC1C(=O)OCC1CO1", "note": "(stereo not given)", "activation": "-0.241% (inactive)"},
      {"smiles": "CC1(C)CCC(C)(C)c2cc(C(=O)Nc3ccc(C(=O)O)cc3)ccc21", "activation": "-3.4% (inactive)"},
      {"smiles": "CN(C)CCCOC1(Cc2ccccc2)CCCCCC1", "activation": "-3.17% [at 42.5 µM] (inactive)"},
      {"smiles": "COc1cccc2c1C(=O)c1c(O)c3c(c(O)c1C2=O)C[C@@](O)(C(=O)CO)C[C@@H]3O[C@H]1C[C@H](N)[C@H](O[C@@H]2CCCCO2)[C@H](C)O1", "activation": "-0.0675% [at 42.5 µM] (inactive)"},
      {"smiles": "CS(=O)(=O)CCNCc1ccc(-c2ccc3ncnc(Nc4ccc(OCc5cccc(F)c5)c(Cl)c4)c3c2)o1", "activation": "-8.92% [at 42.5 µM] (inactive)"},
      {"smiles": "O=C(Nc1cccc([N+](=O)[O-])c1)c1cc2ccccc2cc1O", "activation": "-10.5% (inactive)"}
    ]}
  ]
}
